# Assay results as given in PubChem BioAssay AID1159606 (Sanford-Burnham Center for Chemical Genomics, 2016).
# Among all 360,000 compounds or so, about 7,300 (2%) were called active. This excerpt belongs to a sample that is enriched for actives. A number with no mark means an inactive call. Rule as the data show it: active = inhibition above about 50%; inactive = the rest.
# Experiment: inhibitors of TWEAK-Fn14 signaling, primary screen, luciferase reporter cells, uHTS (AID 1159606)
# Conditions: TWEAK-stimulated Fn14 reporter cells, luciferase luminescence, 8 h; at 10 µM; active compounds read high
row,Compound,inhibition
1,CC(Oc1ccc(Cl)cc1)c1ccnn1S(C)(=O)=O (stereo not given),8.92%
2,O=C(Nc1nc2ccc([N+](=O)[O-])cc2s1)c1ccc(S(=O)(=O)N2CCCc3ccccc32)cc1,64.6% (active)
3,O=S(=O)(NCC1CCCO1)c1ccc2ccccc2c1 (stereo not given),-2.08%
4,CC(C)NC(=O)Nc1cccc2c1O[C@@H](CN(C)S(=O)(=O)c1ccc(F)cc1)[C@@H](C)CN([C@H](C)CO)C2=O,3.62%
5,c1cc(-c2ccc3[nH]ccc3c2)n2ccnc2c1,-2.85%
6,CC(C)CN(C(=O)c1cccc(S(=O)(=O)N2CCCCC2)c1)C1CCS(=O)(=O)C1 (stereo not given),-4.27%
7,COc1ccc(CC(=O)Nc2ccccc2NC(=O)c2ccco2)cc1OC,-18.6%
8,CCOC(=O)C(=Cc1ccccc1)C(=O)c1ccccc1,98.4% (active)
9,CCOc1ccc(-c2c(C)n([O-])c3c([n+]2=O)CCCC3)cc1,-15.2%
10,CC(C)[C@@H]1NC(=O)c2cc([N+](=O)[O-])cc(I)c2NCCC[C@@H](C(=O)NC(CC(=O)O)C(N)=O)NC(=O)[C@H](CO)NC1=O (stereo not given in full),-9.29%
11,CCCC(=O)Nc1ccc(C(=O)NCCCn2ccnc2)cc1,-38.4%
12,O=C(NCc1cccnc1)c1cc(C2CCCN(C(=O)CCCc3ccccc3)C2)on1 (stereo not given),0.68%
13,CC(C(=O)O)n1cnc2sc3c(c2c1=O)CCCC3 (stereo not given),-20.1%
14,CCCCn1nnnc1C(c1cc2ccccc2o1)N(C)Cc1ccc(Cl)c(Cl)c1 (stereo not given),-0.38%
15,O=C1/C(=C\c2ccccc2Cl)SC(=S)N1CCC(=O)N1CCCc2ccccc21,3.74%
16,CCOC(=O)C1=CC[C@@H](c2ccccc2)N(S(=O)(=O)c2ccc(C)cc2)[C@H]1c1cccc(OC)c1,3.81%
17,Clc1ccc2nc(-c3ccccc3)nc(C(Cl)Cl)c2c1,54.4% (active)
18,CCOc1ncccc1C(=O)Nc1ccc2c(c1)OCCO2,68.7% (active)
19,CC1(C)OC(=O)C2=C(C[C@@H](C3CCCCC3)O[C@@H]2c2ccc(Cl)cc2)O1,-5.53%
20,Cc1ccc(C)c(Cn2nnc3c(=O)[nH]c(C(=O)Nc4ccc(F)cc4)nc32)c1,-5.18%
21,CC1CCCN(c2ccc(C(=O)NCCc3ccccc3)cn2)C1 (stereo not given),6.92%
22,O=C(CN1CCN(S(=O)(=O)c2ccc(Br)cc2)CC1)Nc1ccccc1C(=O)c1ccccc1,-6.36%
23,O=C(CSc1nc2ccccc2c(=O)n1-c1ccccc1F)N1CCOCC1,0.72%
24,O=C(COc1ccccc1)N1CCN=C1SCc1cccc(F)c1,-2.31%
25,CC1=NN(C(=O)CCCc2ccccc2)C(O)(C(F)(F)F)C1 (stereo not given),-10.4%
